Screening data as filed in PubChem.
Shown are actives, neighbours in structure and some others; about 3.8% of the full set was active somewhere.
A1 inh = caspase 3/7 activation in MEF A1-2A-BIM cells, primary screen, A1 inhibitor project, cell-based, luminescence, HTS. Caspase-Glo 3/7 luminescence, 3 h; percent of clofoctol response, vehicle zero. caspase activation, % (no concentration beside the values). 330,000 tested, 0.066% active. AID 2462, 2010;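 active = over half of replicate activation scores above 10%, or exactly half above 10 with the replicate mean above 10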
Beta apoptosis = inhibitors of cytokine-induced beta cell apoptosis, primary screen, luminescence; protection from apoptosis, % (test concentration not listed); AID 435005, 2010; 300,000 tested, 0.8% active; INS-1E cytokine-induced death, ATP luminescence, 48 h; percent of positive-control rescue, neutral wells zero;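 active = Every replicate reaches about 75%, or at least half do and their mean reaches it too, limit read from the data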;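 note: 0% = cytokine-treated negative control wells and 100% = positive control rescue; higher means more ATP so stronger rescue from cytokine killing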
Jurkat NFkB inh = inhibitors of induced NF-kB luciferase reporter, primary screen, TCR NF-kB activation inhibitor project, cell-based, luminescence, uHTS; Jurkat, PMA/ionomycin-induced NF-kB luciferase reporter; inhibition, % at 4 µM; 330,000 tested, 0.53% active; AID 435003, 2010; in the data active = inhibition above about 50%
Mdm2-MdmX inh = inhibitors of human Mdm2-MdmX association, primary screen, cell-based, luminescence, split luciferase, SaOS-2, uHTS; 330,000 tested, 3% active; SaOS-2 split-luciferase Mdm2/MdmX complementation; inhibition, % at 8 µM; Protein Mdm4 (Homo sapiens) + E3 ubiquitin-protein ligase Mdm2 (Homo sapiens), …; AID 485346, 2010;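 active = inhibition of at least 50% at 8 µM in the primary screen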
NTR1 ag = agonists of human NTR1, primary screen, imaging, U2OS cells, beta-arrestin-GFP, high content; NTR1-U2OS beta-arrestin-GFP spot imaging, agonist mode; Neurotensin receptor type 1 (Homo sapiens), P30989; 330,000 tested, 0.17% active; activation, % at 20 µM;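 active = activation at or above 40% of the spot to cytoplasm intensity ratio, with at least 20 cells analyzed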;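 note: 0% = DMSO without peptide and 100% = 100 nM NTR1 peptide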
697 NFkB inh = inhibitors of PMA/ionomycin-induced NF-kB reporter, 697 cells, primary screen, B-cell NF-kB inhibitor project, cell-based, luminescence, uHTS; 697 B-cell NF-kB luciferase reporter, 16 h; inhibition, % at 4 µM; 330,000 tested, 0.33% active; in the data active = inhibition above about 35%
697 NFkB conf = PMA/ionomycin-induced NF-kB reporter inhibitors, 697 retest, confirmation, B-cell NF-kB inhibitor project, cell-based, luminescence, single concentration; shares compounds with 697 NFkB inh; 697 B-cell NF-kB luciferase, 16 h; inhibition, % at 4 µM; 2,000 tested, 35% active; in the data active = inhibition mostly above about 28%, no sharp cut-off; inactive = mostly below about 22%
Mdm2 MdmX conf = Mdm2-MdmX complex disruptors, retested hits, confirmation, luminescence, single concentration; shares compounds with Mdm2-MdmX inh; Mdm2-MdmX binding, luminescent assay; inhibition, % at 8 µM; 10,000 tested, 55% active; in the data active = inhibition above about 40%
Full FLuc ctr = full-length luciferase signal inhibition, confirmation, counter-screen for Mdm2/MdmX interaction inhibitor project, cell-based, single concentration, SaOS-2. shares compounds with Mdm2-MdmX inh. SaOS-2 full-length luciferase counterscreen, luminescence. inhibition, % at 8 µM. 6,200 tested, 77% active;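 active = mean inhibition at 8 µM reaching about 37%, which flags the compound as non-specific, limit read from the data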;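 note: p53-null SaOS-2 cells with luciferase driven by a doxycycline-inducible promoter; compound on cells about two nights before reading with doxycycline added after day one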
Numbers without * were called inactive; i = inactive; . = no result given.

SMILES	A1 inh	Beta apoptosis	Jurkat NFkB inh	Mdm2-MdmX inh	NTR1 ag	697 NFkB inh	697 NFkB conf	Mdm2 MdmX conf	Full FLuc ctr
Oc1ccc(C[C@@H]2CNCCN2CC2CCCCC2)cc1	2	1	9	19	-2	7	.	.	.
Cc1ccc(N=c2c([N+](=O)[O-])nn(-c3ccc4c(c3)OCCO4)n2O)cc1F	1	-3	40	80*	2	7	.	95*	24
C(=N\Nc1ccccc1)/c1nc2ccccc2s1	-4	-6	-137	-164	3	-313	-48	.	.
CC(=O)NCCc1nc2cc(NC(=O)COc3ccc(C)cc3)ccc2n1C	0	2	6	-4	0	-2	.	.	.
CC(=O)Nc1nc(C)c(-c2csc(Nc3cccc([N+](=O)[O-])c3)n2)s1	0	13	18	90*	3	45*	9	71*	36
Cc1oc2c(c(=O)c1C)C(=O)CC(c1ccccc1)C2 (centres undefined)	0	.	15	16	2	13	.	.	.
N=c1c2c(n(Cc3ccc(Cl)c(Cl)c3)c3c1CCC3)CCCC2	0	102*	11	74*	1	44*	29*	52*	45*
Oc1ccc(Cl)cc1-c1cc(-c2ccccc2Cl)[nH]n1	0	4	-25	0	26	-26	.	.	.
Cc1[nH]c2ccccc2c1/C=N/Nc1nc(Nc2ccc(F)cc2)nc(N2CCOCC2)n1	2	4	32	87*	15	48*	60*	40	101*
Cc1nc2c(-c3ccc(F)cc3)cnn2c(N)c1-c1ccccc1	-1	4	-36	91*	28	-310	-224	87*	110*
O=C(NCc1ccccc1Cl)C1=CC=CN2CCS(=O)(=O)N=C12	0	2	-7	11	0	27	.	.	.
COc1ccc(-c2noc(CCCC(=O)NCC3CCCO3)n2)cc1 (centres undefined)	0	.	-10	5	1	41*	21	.	.
Oc1ccc(N=Nc2ccc3c(c2)OCO3)c2ccccc12	-9	99*	16	94*	5	-306	-22	92*	59*
COc1cc(-c2ccc(NC(=O)NC3CC3)c(OC)c2)ccc1NC(=O)NC1CC1	1	10	-32	91*	2	-299	-5	57*	73*
COC(=O)Nc1sccc1C(=O)Nc1sccc1C(=O)OC	0	-2	2	61*	1	39*	-3	12	.
CCc1c(C)sc(NC(=O)C2CC2c2ccccc2)c1C(N)=O (centres undefined)	1	1	-78	57*	0	-488	-269	73*	55*
CCN(CC)C(=O)N1c2ccccc2C=Cc2ccccc21	0	-8	-72	85*	-2	i	i	80*	34
Cc1ccc(/C=C2\SC(=S)N(CCCC(=O)Nc3cccc(C(=O)O)c3)C2=O)cc1	0	-2	-4	3	2	76*	88*	.	.
